Measurements: PubChem BioAssay (NCATS)
Inconclusive results are not listed. A number with no mark means an inactive call. The source made the active and inactive calls. The call rests on the fitted dose curve; in most records, active means well fitted curve in the direction sought with a large enough effect; inconclusive means small, poorly fitted or top-dose-only effect, or another doubt; inactive means no such curve, though single readings can be large; an effect the other way counts as inactive or inconclusive.

Experiment: Identifying Small Molecule Inhibitors of Pancreatic Cancer Stem Cells (A2780, Spheroid) (AID 1259357);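 further: spheroids pre-formed over 14 days in stem cell medium on hydrogel; compound exposure lasted 48 h before the ATP luminescence read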;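 on viability (percent of control): 100% = DMSO treated cells and 0% = wells without cells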
Conditions: Potency: A2780 spheroid viability; series mostly up to 46.1 µM; viability (percent of control): at the top concentration
Outline: (§1)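 Luminescent ATP readout (CellTiter-Glo) quantifies surviving cells after a 48 h drug incubation. Normalization uses DMSO wells as no inhibition and media-only wells as full inhibition; bortezomib served as positive control.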
Potency means the concentration at half of the fitted maximal effect.

| SMILES | viability (percent of control) [%] | Potency |
| --- | --- | --- |
| COc1cc2ncnc(-n3nc(-c4ccccn4)nc3N)c2cc1OC | 106 |  |
| CC(C)(C)C(=O)Oc1ccc2c(c1)nc(NC(=O)c1cccc([N+](=O)[O-])c1)n2CCCO | 80.3 |  |
| O=c1cc(N2CCOCC2)oc2c(-c3cccc4c3sc3ccccc34)cccc12 |  | 26.4 µM (active) |

Experiment: Identifying Small Molecule Inhibitors of Pancreatic Cancer Stem Cells (SN12C, Adherent) (AID 1259358);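 further: cell survival measured after 48 h of compound exposure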
Conditions: viability/growth inhibition; series mostly up to 46.1 µM; viability (percent of control): at the top concentration
Outline: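 Pre-formed 14-day tumor spheroids or adherent cells dosed and incubated 48 h, 37C, 5% CO2. Viability assessed by CellTiter-Glo.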

| SMILES | Potency | viability (percent of control) [%] |
| --- | --- | --- |
| COc1cc(N2CCC(N3CCN(C)CC3)CC2)ccc1Nc1ncc(Cl)c(Nc2ccccc2S(=O)(=O)C(C)C)n1 | 18.7 µM (active) |  |
| COc1cc2ncnc(-n3nc(-c4ccccn4)nc3N)c2cc1OC | 5.9 µM (active) |  |
| CC(C)(C)C(=O)Oc1ccc2c(c1)nc(NC(=O)c1cccc([N+](=O)[O-])c1)n2CCCO |  | 89.9 |
| CN(C)C1CCN(C(=O)c2ccc(NC(=O)Nc3nc(N4CCOCC4)nc(N4CCOCC4)n3)cc2)CC1 | 0.0074 µM (active) |  |

Experiment: Identifying Small Molecule Inhibitors of Pancreatic Cancer Stem Cells (SN12C, Spheroid) (AID 1259360);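 on viability (% of control): 100% = DMSO-treated cells and 0% = wells without cells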
Conditions: Potency: SN12C spheroid viability; series mostly up to 46.1 µM; viability (% of control): at the top concentration
Outline: as §1

| SMILES | viability (% of control) [%] | Potency |
| --- | --- | --- |
| O=C(Nc1cc(Cl)cc2c1[nH]c1cnccc12)c1cccnc1 | 102 |  |
| COc1cc(N2CCC(N3CCN(C)CC3)CC2)ccc1Nc1ncc(Cl)c(Nc2ccccc2S(=O)(=O)C(C)C)n1 |  | 20.9 µM (active) |
| CC(C)(C)C(=O)Oc1ccc2c(c1)nc(NC(=O)c1cccc([N+](=O)[O-])c1)n2CCCO | 81.1 |  |
| CN(C)Cc1ccc(-c2nc3cccc4c3n2CCNC4=O)cc1 | 101 |  |
